Screens (PubChem)
This is a sample that favours compounds with a hit; in the whole collection about 11% have one here.
HPGD inh – inhibitors of human 15-hydroxyprostaglandin dehydrogenase (HPGD); P15428; purified HPGD, NADH fluorescence kinetic, PGE2 substrate; Potency, µM, without a hit: at the highest dose activity change, negative = inhibition, usual class: inhibitors; hit rate 4.3% among 150,000; note: potency is the fitted concentration of half-maximal effect
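20 nM HPGD preincubated 15 min at room temperature with compound in 50 mM Tris-HCl pH 8, 0.01% Tween 20. Started with 1 mM NAD+ and 30 uM prostaglandin E2; NADH fluorescence (360/450 nm) read 5 times over 30-s intervals, last minus first.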
PNC assembly inh – blocks assembly of the perinucleolar compartment; PC3M PTB-GFP, PNC prevalence imaging, 16 h; active compounds read low; activity change (PNC), negative = inhibition, % at 10 µM; hit rate 3.1% among 140,000; AID 2417;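 active = readout at or below -70, meaning at least 70% loss of cells showing the perinucleolar compartment, a nuclear body marking cancer cells; inconclusive = readout between -30 and a set limit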;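 note: plate controls were DMSO wells for no effect and camptothecin positive control wells for full effect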
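Compounds are pinned in duplicate onto adhered PC3M cells stably expressing GFP-tagged PTB and incubated 16 h at 37 C. Cells are then fixed, nuclei stained with Hoechst, and PNC-positive cells counted.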
ALDH1A1 inh – inhibitors of human aldehyde dehydrogenase 1A1 | P00352 | Purified ALDH1A1, NADH fluorescence, propionaldehyde substrate | Potency, µM (top dose mostly 75.3 µM), without a hit: top-dose activity, negative = inhibition, actives largely listed as inhibitors | hit rate 7.3% among 220,000 | AID 1030;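 note: potency is the fitted concentration of half-maximal effect; plate controls were no enzyme wells and a reference inhibitor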
Target sequence (P00352 whole entry, looked up): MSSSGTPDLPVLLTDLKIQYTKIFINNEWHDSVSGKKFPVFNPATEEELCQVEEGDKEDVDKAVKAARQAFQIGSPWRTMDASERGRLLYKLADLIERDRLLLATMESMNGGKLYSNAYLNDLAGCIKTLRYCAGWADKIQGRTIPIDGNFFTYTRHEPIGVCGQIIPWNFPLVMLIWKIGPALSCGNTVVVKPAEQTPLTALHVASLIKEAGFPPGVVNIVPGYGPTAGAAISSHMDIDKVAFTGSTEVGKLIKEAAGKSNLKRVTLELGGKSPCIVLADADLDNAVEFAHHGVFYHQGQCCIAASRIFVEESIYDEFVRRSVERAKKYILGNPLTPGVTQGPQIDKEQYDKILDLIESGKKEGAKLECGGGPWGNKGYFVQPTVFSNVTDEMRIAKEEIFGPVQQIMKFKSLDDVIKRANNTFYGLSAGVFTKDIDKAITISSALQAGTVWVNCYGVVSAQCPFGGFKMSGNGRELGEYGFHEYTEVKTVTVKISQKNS
Numbers without * were called inactive; ? = inconclusive; . = no result shown; [ ] = another dose, or the depositor's remark. Unless noted, calls come from the whole dose curve; as a rule, active = well fitted inhibition curve with a large enough effect (not every such curve was filed as active); inconclusive = small, poorly fitted or top-dose-only effect, or another doubt; inactive = no such curve, though single readings can be large or run the other way. Unless noted, % is set by controls: 0 for no effect and ±100 for the full control effect.

SMILES	HPGD inh	PNC assembly inh	ALDH1A1 inh
O=C(Cn1cnc2ccccc21)NC(c1ccccc1)c1ccccc1	-14%	4	4%
O=C1[C@H]2[C@@H](C(=O)N1c1cc(Cl)cc(Cl)c1)[C@]1(C(=O)Nc3ccccc31)N1CCC[C@@H]21	-12%	-3	?
COc1ccc(-c2csc3ncn(-c4ccccc4)c(=O)c23)cc1OC	.	.	7.9µM*
Cc1ccc(C(=O)N[C@H](C(=O)OCC(=O)NC2CCS(=O)(=O)C2)C(C)C)cc1 (stereo partly specified)	0%	?	11%
C/C(=N\NC(=O)c1cccnc1)c1cc(C)oc1C	-3%	48	-9%
CC1(C)CC(=O)C2=C(C1)NCN(Cc1ccccc1)C2	-4%	-3	6%
Cc1ccccc1Nc1nc(N)nc(CSc2nnnn2C)n1	.	.	4%
COc1ccc(-c2nnc(SCc3ccccc3F)o2)cc1	-10%	29	-14%
COc1ccc(N(CC(=O)NCc2ccccc2C)S(=O)(=O)c2ccccc2[N+](=O)[O-])c(OC)c1	.	.	13%
O=S(=O)(c1ccc2nc(-c3ccccc3)[nH]c2c1)N1CCN(c2cccc(Cl)c2)CC1	-5%	2	10%
O=C(O)c1c(-n2cccc2)sc2c1CCCC2	.	.	-3%
CCn1c(O)c(N=NC(=O)CNC(=O)/C=C/c2ccco2)c2ccccc21	-23%	-92*	?
CCC1CCC(NC2CCCCNC2=O)CC1 (stereo unspecified)	3%	-107*	14%
COc1ccccc1N(C)S(=O)(=O)c1ccc(C(=O)OCC(N)=O)cc1	.	.	6%
O=C(CSc1ccccn1)Nc1ccc2c(c1)C(=O)c1ccccc1C2=O	-10%	17	25µM*
O=C(O)c1ccccc1C(=O)c1ccc(Oc2ccccc2)cc1	-3%	-85*	1%
CC1=C(OC(=O)C(C)(C)C)C(C)(C)C(c2ccccc2)OC1=O (stereo unspecified)	0%	?	-6%
COc1ccc(NC(=S)NC(NC(=O)c2ccc(Cl)cc2Cl)C(Cl)(Cl)Cl)c([N+](=O)[O-])c1 (stereo unspecified)	-18%	-18	22µM*
O=C1CCCC2=C1C(c1cccc(O)c1)c1c(ccc3ncccc13)N2 (stereo unspecified)	.	.	-4%
N/C(Cc1cccs1)=N\OC(=O)COc1ccc(Cl)cc1Cl	-17%	-13	-10%
C[C@@H](C(=O)Nc1cccc(S(=O)(=O)N2CCOCC2)c1)N1C(=O)C2CC=CCC2C1=O (stereo partly specified)	.	.	-3%
CCOC(=O)N(C)OC(=O)Nc1ccc(Cl)c(Cl)c1	?	-1	4µM*
CCCSc1nc2ccsc2c(=O)n1CC	.	.	-4%
O=C(N/N=C\CCc1ccccc1)c1ccco1	-10%	?	11%
COC(=O)c1cn(C(=O)c2ccc(C)cc2)c2ccccc12	.	.	2%
SMILES	HPGD inh	PNC assembly inh	ALDH1A1 inh
COc1ccc(NC(=S)Nc2cccc([N+](=O)[O-])c2)cc1	-7%	-9	-3%
COc1ccc(NC(=O)CN2C(=O)CSC(C)C2=O)cc1 (stereo unspecified)	.	.	9%
CCOC(=O)c1cc(-c2ccccc2)sc1N	11µM*	55	11µM*
Cc1nc(NCc2ccccc2)c2nc(-c3ccccc3)n(CC3CCN(C)CC3)c2n1	-23%	.	-14%
CCO[C@H]1OC(C(=O)N2CCN(Cc3ccccc3)CC2)=C[C@@H](c2ccccc2)[C@@H]1CCCO	.	.	-2%
Cc1ccc2c(c1)N(C(C)C(=O)NCc1cccs1)C(=O)CO2 (stereo unspecified)	.	.	8%
Cc1c(C(=O)N2CCc3ccccc3C2)oc2ccc(S(=O)(=O)N3CC(C)CC(C)C3)cc12 (stereo unspecified)	-15%	29	1%
C=CCn1c(C)cc(C(=O)COc2ccc(C)nc2[N+](=O)[O-])c1C	-17%	21	?
O=C(/C=C/c1ccc(Cl)cc1Cl)N(Cc1ccccc1)C1CCS(=O)(=O)C1 (stereo unspecified)	-1%	41	2.2µM*
COc1ccccc1-c1ccc(/C=C2/C=C(C)OC2=O)o1	?	-113*	?
CN=C(C)/C(C(=O)OC)=C(/O)c1c(F)cccc1F	.	.	-6%
CC1=C(C(=O)Nc2ccccc2)C(c2cccs2)n2nnnc2N1 (stereo unspecified)	-8%	?	11µM*
COC(=O)c1cc(C(=O)OCC(=O)Nc2ccccc2OC(F)F)cc([N+](=O)[O-])c1	-18%	-12	4%
C#CCNC(=O)C1=C[C@H](c2ccc3c(c2)OCO3)C[C@H](OCc2ccc(CO)cc2)O1	.	.	28µM*
Cc1ccc2[nH]c(=O)c(CNS(=O)(=O)c3ccccc3)c(-c3ccccc3)c2c1	?	22	?
O=C1CC(N2CCN(c3ccc(F)cc3)CC2)C(=O)N1Cc1cccs1 (stereo unspecified)	-11%	-26	14µM*
CCOC(=O)C1(CCOc2ccccc2)CCN(Cc2cc(OC)c3c(c2)OCO3)CC1	.	.	-10%
N#CCCn1cc(C(N)=O)c(-c2cccs2)n1	.	.	-8%
COc1ccc(Oc2nccc(OC)c2C#N)cc1	-4%	-23	-12%
Cc1ccc(CN(Cc2cccnc2)C(=O)CN2C(=O)COc3ccccc32)o1	-9%	-2	28µM*
Cc1ccc(-c2noc(CSc3nnc(-c4ccncc4)n3-c3ccc(C)cc3)n2)cc1	-16%	-3	-15%
CCOc1ccc(OCCCN(C)C)cc1	-7%	?	14µM*
CS(=O)(=O)c1ccc(C(=O)NCC(c2ccco2)N2CCCCC2)cc1 (stereo unspecified)	.	.	-1%
CCOC(=O)C1CCN(C2CC(=O)N(c3ccc(OCC)cc3)C2=O)CC1 (stereo unspecified)	4%	?	28µM*
COc1cc(/C=C2\OC(=O)c3c(OC)cccc32)ccc1O	?	13	?
SMILES	HPGD inh	PNC assembly inh	ALDH1A1 inh
CCC(C)[C@@H](NC(=O)OC(C)(C)C)c1nnc(S(=O)(=O)Cc2cccc(C)c2)o1 (stereo partly specified)	14µM*	6	-4%
Cc1cc2ccccc2n1CCNC(=O)C(C)C	-3%	6	-11%
CC(C)CC(=O)Nc1nnn(C)n1	-11%	1	8%
O=C(CSc1nc2ccccc2c(=O)n1Cc1ccc(C(=O)NC2CC2)cc1)NCc1ccco1	2.8µM*	-17	-8%
COc1cccc(-n2c(SCC(=O)N3c4ccccc4CC3C)nnc2-c2ccco2)c1 (stereo unspecified)	-30%	-6	25µM*
CCN(CC)c1ccc2cc(C(=O)Nc3ccc(-n4cnnn4)c(OC)c3)c(=O)oc2c1	-12%	25	-3%
CCOc1ccc2nc(/N=C/c3c(C)[nH]n(-c4ccc(C)cc4)c3=O)sc2c1	?	-2	-6%
CCOc1cc(/C=C2\SC(=S)N(Nc3ccccc3)C2=O)ccc1O	-13%	-23	11µM*
C/C=C1/C(=O)C[C@H]2[C@@H]3CCC4=CC(=O)CC[C@]4(C)[C@H]3CC[C@]12C	0%	.	?
Cc1ccccc1NC(=O)c1ccccc1NC(=O)CCC(=O)O	4%	-109*	11%
CNC(=S)NCc1ccc2[nH]c3c(c2c1)CCCC3	.	.	25µM*
CC(=O)c1c(C)oc2c1C(=O)c1ccccc1C2=O	-1%	?	10%
COC(=O)c1cc2c(C)nn(-c3ccccc3)c2s1	?	-9	?
COCC(=O)Nc1ccc(Nc2ccccc2)cc1	?	40	-8%
Cc1cc2occ(CC(=O)NC3CCCc4ccccc43)c2cc1C (stereo unspecified)	-9%	26	2.2µM*
